Values joined by “and” are separate entries in the source; they are usually repeats but may differ in a detail not shown here. Identical values can stand only once. Screen size: about 16,000 compounds; about 4,000 (25%) were called active. Not shown: some 26% with an inconclusive outcome. Only a sample is shown. Values without a mark were called inactive. Calls follow the shape of the dose curve; as a rule, active = well fitted curve in the direction sought with a large enough effect; inconclusive = small, poorly fitted or top-dose-only effect, or effect the other way; inactive = no such curve, though single readings can be large or run the other way.
These compounds were tested against Cytochrome P450 2C9 (Homo sapiens) (UniProt P11712) (assay: Cytochrome panel assay with activity outcomes). Conditions: recombinant CYP, pro-luciferin dealkylation, luminescence, p450-cyp2c9; series mostly up to 57.1 µM.
% is scaled to controls: 0 for no effect and ±100 for the full control effect.

Sequence of Cytochrome P450 2C9 (Homo sapiens) (P11712 whole entry, looked up): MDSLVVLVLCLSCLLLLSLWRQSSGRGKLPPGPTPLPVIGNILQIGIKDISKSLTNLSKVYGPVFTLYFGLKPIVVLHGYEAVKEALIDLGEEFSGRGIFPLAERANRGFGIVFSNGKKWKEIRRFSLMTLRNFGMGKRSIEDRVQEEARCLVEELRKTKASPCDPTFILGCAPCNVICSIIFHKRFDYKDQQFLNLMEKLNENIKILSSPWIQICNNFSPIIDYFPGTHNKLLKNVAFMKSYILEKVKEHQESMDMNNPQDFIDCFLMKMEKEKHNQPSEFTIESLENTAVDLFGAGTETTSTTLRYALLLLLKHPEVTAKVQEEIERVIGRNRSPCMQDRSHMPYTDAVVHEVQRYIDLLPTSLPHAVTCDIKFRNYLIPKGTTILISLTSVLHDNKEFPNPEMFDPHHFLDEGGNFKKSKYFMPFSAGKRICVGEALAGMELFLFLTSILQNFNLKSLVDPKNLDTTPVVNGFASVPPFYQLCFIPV

| Compound | AC50 | activity, negative = inhibition |
| --- | --- | --- |
| N#Cc1ccc(-c2ccc(F)cc2)nc1Oc1ccc(Cl)c(Cl)c1 | inactive |  |
| Fc1cc(Br)ccc1NC(=S)NCCc1ccccc1 | 10 µM (active) |  |
| O=C(c1cnccn1)N1CCC2(CC1)CN(c1ccccc1)C2 | inactive |  |
| CC(C)(C)c1cc(/C=C(\C#N)C(N)=S)cc(C(C)(C)C)c1O | 0.1 µM (active) |  |
| COc1cccc(C(=O)n2c(SC)nc3cc4c(cc32)OCCO4)c1 | 20 µM (active) |  |
| CCOC(=O)C1=C(N)Oc2ccc(Br)cc2[C@@H]1[C@@H](C#N)C(=O)OCC | inactive |  |
| O=S(=O)(NCc1cc(-c2ccccc2)no1)c1ccc(Cl)cc1 | inactive |  |
| COc1ccc2c(c1OC)C(=O)N(C(C)C(=O)O)C2=O (centres undefined) | inactive |  |
| C[C@H](C(=O)c1ccncc1)c1ccccn1 |  | -11.4% [at 11.4 µM] |
| COc1cccc(/C=N/NC(=O)c2cc(-c3cccn3C)n[nH]2)c1 | inactive |  |
| O=C1c2ccccc2C(=O)N1CC(=O)N1c2ccccc2CCc2ccccc21 | 3.55 µM (active) |  |
| CNc1nc(-c2ccccc2CN(C)C)nc2ccccc12 |  | 4.11% [at 2.29 µM] |
| Oc1ccc2ccccc2c1Cc1c(O)ccc2ccccc12 | 2 µM (active) |  |
| COc1ccc(C(=O)Nc2cccc3c2C(=O)NC3=O)cc1S(=O)(=O)N1CCOCC1 | inactive |  |
| O=C(c1ccccc1)c1ccc2n1CC[C@H]2C(=O)O | inactive |  |
| COC(=O)CNC(c1ccccc1Cl)c1cc(Br)ccc1NC(=O)CCN1CCOCC1 (centres undefined) | 15.8 µM (active) |  |
| O=C(Nc1ccc(F)cc1)c1ccc(-n2ccnc2)nc1 | 0.178 µM (active) |  |
| COc1ccc(-c2nc3cnc(N4CCN(C)CC4)nc3n(Cc3ccc(F)cc3)c2=O)cc1 | inactive |  |
| NNC(=O)c1nn(-c2ccc(Cl)cc2)ccc1=O | inactive |  |
| Cc1noc(NS(=O)(=O)c2ccc(N/C=C/C(=O)c3ccc4c(c3)OCO4)cc2)c1C | 12.6 µM (active) |  |
| Cc1ccc(/C=N/n2c(COc3ccccc3)n[nH]c2=S)s1 | 4.47 µM (active) |  |
| CCCc1nnc(NC(=O)CCC(=O)NCc2ccccc2OC)s1 | inactive |  |
| O=C(NCCc1ccc(Cl)cc1)Nc1cccc(Cl)c1 | 3.98 µM (active) |  |
| O=C1CC[C@H](N2C(=O)c3ccccc3C2=O)C(=O)N1 | inactive |  |
| C=CCc1ccccc1OC[C@H](O)CNC(C)C | inactive |  |

| Compound | AC50 | activity, negative = inhibition |
| --- | --- | --- |
| C[C@@H](N=C(N)N)C(=O)O |  | 11.8% [at 11.4 µM] |
| NC(N)=NC(N)=Nc1ccc(S(=O)(=O)O)cc1 |  | 21.1% [at 11.4 µM] |
| CCn1c(CCNC(=O)c2ccc(Cl)cc2Cl)n[nH]c1=S | inactive |  |
| COc1ccc(-n2c(=O)c(-c3ccc(F)c(F)c3)nc3cncnc32)cc1 | inactive |  |
| O=C(CSc1ccc(Cl)cc1)Nc1ccc(N2CCN(C(=O)c3ccc(Cl)cc3)CC2)cc1 | 5.01 µM (active) |  |
| O=C(CSc1nc2ccccc2[nH]1)NCCN1CCCCC1 | inactive |  |
| O=C(Nc1ccccc1)/C(=C\c1ccc2c(c1)OCO2)NC(=O)c1ccco1 | 10 µM (active) |  |
| CC(C)OC(=O)c1cc2c(OC[C@@H](O)CNC(C)(C)C)cccc2[nH]1 | inactive |  |
| Cc1nn(C(C)(C)C)c(OC(=O)c2ccco2)c1Sc1ccccc1 | 10 µM (active) |  |
| CN(CCO)c1cc(Sc2nc3ccccc3s2)c2nonc2c1[N+](=O)[O-] | 3.55 µM (active) |  |
| Cn1c(=O)c2[nH]c(C3CCCC3)nc2n(C)c1=O | inactive |  |
| C=C[C@H](N)CCC(=O)O | inactive |  |
| Cc1cccc(-c2n[nH]c([N+](=O)[O-])n2)c1 | 20 µM (active) |  |
| Cc1c(C)c(C)c(CC2(C)CSC2)c(CC2(C)CSC2)c1C |  | 11.8% [at 11.4 µM] |
| CSC(=N)N | inactive |  |
| N#Cc1cccc(NC(=O)N2CCC3(CC2)CCN(C(=O)c2cccc(F)c2)CC3)c1 | inactive |  |
| C/C(CCN1CCCc2nc(C)c(C)cc21)=N\O[C@@H](C)c1cn([C@H](CO)Cc2ccccc2)nn1 |  | -12.1% [at 11.4 µM] |
| O=c1c(-c2ccc(Cl)cc2)nc2cnc(N3CCOCC3)nc2n1CCc1ccccc1 | inactive |  |
| CC(C)(C)S(=O)(=O)c1cnc2c(-c3ccc(F)cc3)cnn2c1N | inactive |  |
| Cn1c(=O)c(-c2ccc(Cl)cc2)nc2cnc(Oc3cccc(Cl)c3)nc21 | inactive |  |
| CC(=O)NN1C(=O)c2ccc(Oc3ccc([N+](=O)[O-])cc3)cc2C1=O | inactive |  |
| CC(C)NC[C@H](O)c1ccc(NS(C)(=O)=O)cc1 | inactive |  |
| CCOC(=O)Cc1c(C)nc2c(C#N)c[nH]n2c1=O | 12.6 µM (active) |  |
| O=C(NCCO[N+](=O)[O-])c1cccnc1 | 2 µM (active) |  |
| Cc1cc(C)cc(Oc2coc3cc(OC(=O)c4cccs4)ccc3c2=O)c1 | inactive |  |

| Compound | AC50 | activity, negative = inhibition |
| --- | --- | --- |
| Cc1cc(C)c2c(N=NN(C)C)[nH]nc2n1 | inactive |  |
| CC(C)(C)COS(=O)OCC(C)(C)C |  | -7.38% [at 11.4 µM] |
| COc1cccc(-c2cncnc2NCc2cnc(C)cn2)c1 |  | 4.41% [at 2.29 µM] |
| CCn1c(CC(=O)Nc2ccc(C)cc2)nnc1SCC(=O)NCCc1ccccc1 | 15.8 µM (active) |  |
| C[C@H](Oc1ccccc1)C(=O)N[C@@H]1C(=O)N2[C@@H]1SC(C)(C)[C@@H]2C(=O)O | inactive |  |
| Cc1cc(OCc2nc(N)nc(N)c2-c2ccc(Cl)c(Cl)c2)ccc1[N+](=O)[O-] | 1.58 µM (active) |  |
| Cc1ccc(CSc2nnc(C(F)(F)F)n2Cc2ccc(F)cc2)cc1 | 4.47 µM (active) |  |
| N#Cc1cccc(-c2cc(NCc3cccs3)ncn2)c1 |  | -9.65% [at 2.29 µM] |
| CCON=C1C(C)(C)C(C)(C)C(C)(C)C1(C)C |  | 4.67% [at 11.4 µM] |
| CN(c1ccccc1)c1nc(-n2ccnc2)nc(-n2ccnc2)n1 | 0.282 µM (active) |  |
| O=c1cnc2cnc(Oc3ccccc3)nc2n1C1CC1 | inactive |  |
| CC(C)(C)C(=O)[C@H]([C@@H](c1ccccc1)N1CCOCC1)N1CCOCC1 |  | 3.46% [at 11.4 µM] |
| Cc1cc(OC(=O)c2ccccc2Cl)cc(=O)n1C | 10 µM (active) |  |
| COc1cccc(CNCCNC(=O)c2nonc2N)c1 | inactive |  |
| Clc1ccc2c(c1)C(c1cccs1)=NNC(c1cccnc1)=N2 | 11.2 µM (active) |  |
| CCN(CC)C(=S)SSC(=S)N(CC)CC | 2.51 µM (active) and 398 nM (active) |  |
| COc1ccc(C(=O)Oc2cc(/C=N/NS(=O)(=O)c3ccc(C)cc3)ccc2OC)cc1 | 2.24 µM (active) |  |
| O=c1c(-c2cccs2)nc2cnc(N3CCNCC3)nc2n1Cc1cccs1 | 12.6 µM (active) |  |
| COc1ccc(-c2cnnn2-c2ccc(NC(=O)c3ccco3)cc2)cc1OC | 2.24 µM (active) |  |
| CN(C)c1ncc2nc(-c3cccs3)c(=O)n(CCc3ccccc3)c2n1 | inactive |  |
| NC(N)=NC(=O)c1nc(Cl)c(N)nc1N | inactive |  |
| Cc1nc2cnc(Oc3ccccc3)nc2n(C)c1=O | inactive |  |
| Cc1cc(OC(=O)c2ccc(Cl)cc2Cl)nc(C)n1 | 5.62 µM (active) |  |
| c1ccc(-c2ccc(C3=Nn4c(Cn5nnc6ccccc65)nnc4SC3)cc2)cc1 | 12.6 µM (active) |  |
| CC1CCN(C(=O)CSc2nc3cccnc3n2C)CC1 | inactive |  |

| Compound | AC50 | activity, negative = inhibition |
| --- | --- | --- |
| Cc1cc(OCCn2cc(/C(N)=N/O)c3ccccc32)ccc1Cl | 12.6 µM (active) |  |
| N#CCCn1c(=O)cnc2cnc(Oc3ccccc3)nc21 | inactive |  |
| CN(C)CCOC(=O)c1ccc(N)cc1 |  | -8.18% [at 11.4 µM] |
| C#C[C@]1(O)CC[C@@H]2[C@H]3CCc4cc(OC)ccc4[C@@H]3CC[C@@]21C |  | -27.5% [at 25.6 µM] |
| C=CCSc1nnc(-c2cc3c(-c4ccccc4)nn(C)c3s2)n1C | 14.1 µM (active) |  |
| CC(C)CN(CC#N)CC(C)C |  | 4.39% [at 11.4 µM] |
| c1ccc(CCCNc2nnnc3ccccc23)cc1 |  | -19.1% [at 11.4 µM] |
| CO[C@H]1COC(=O)[C@H]2CCCN2C(=O)C/C=C\[C@@H](C)[C@H](OC)COC(=O)C/C=C\[C@@H]1C |  | 13.8% [at 11.4 µM] |
| Cc1c(Nc2ncccc2C(=O)O)cccc1C(F)(F)F | inactive |  |
| Cc1nnc(SCC(=O)N2CC(=O)Nc3ccccc32)n1Cc1ccccc1 | inactive |  |
| CCOC(=O)C1C(=O)C=C(c2ccc(C)cc2)CC1c1ccco1 (centres undefined) | 3.16 µM (active) |  |
| CN1CCC(n2[nH]c(-c3ccccc3)c(Cc3ccccc3)c2=O)CC1 |  | 0.284% [at 11.4 µM] |
| Cn1c(CN2CCCC2)nc2cc(NC(=O)C3CCCCC3)ccc21 | inactive |  |
| COc1ccccc1-c1cc(NCc2cccc(C)c2)ncn1 |  | 0.571% [at 2.29 µM] |
| O=C(O)[C@H]1C[C@@H](CP(=O)(O)O)CCN1 | inactive |  |
| COc1cc(Br)c(C(C)NC(=O)c2cccc(Br)c2)cc1OC (centres undefined) | 2.82 µM (active) |  |
| O=C(Nc1ccc(-c2cn3ccccc3n2)cc1)c1cc(Br)ccc1O |  | -1.72% [at 11.4 µM] |
| CCOC(=O)NNc1nncc2ccccc12 | inactive |  |
| OCCN(CO)CO |  | -10.4% [at 11.4 µM] |
| Cc1ccc(C(=O)COC(=O)CNC(=O)C(c2ccccc2)c2ccccc2)cc1[N+](=O)[O-] | inactive |  |
| COc1ccc(/C=C2\SC(=O)N(CCNC(=O)C3CC(=O)N(c4ccccc4)C3)C2=O)cc1 (centres undefined) | 7.94 µM (active) |  |
| CO/N=C1/c2cc(OC)ccc2O[C@@H](c2cccc(OC)c2)[C@H]1O |  | -0.557% [at 11.4 µM] |
| O=C1CCCC=C1[C@H](O)c1ccc([N+](=O)[O-])cc1 |  | -18.1% [at 11.4 µM] |
| O=S(=O)(c1ccccc1)N1CCC[C@@]2(CCN(c3ccncc3)C2)C1 | 15.8 µM (active) |  |
